Bioassay records (PubChem BioAssay)
In the library only some 11% were active in any assay of this set; here they are far more common.
NS1 inh – inhibitors of influenza NS1 protein function; Potency, µM (top dose mostly 46.1 µM), for the others: top-dose activity, positive = more growth; 270,000 tested, 0.4% active; calls by dose curve; further: potency means the concentration at half of the fitted maximal effect; actives are rising curves; nearly all actives have a fitted effect of over 50% in size
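Compounds were scored for reversing the slow growth caused by influenza A NS1 in S. cerevisiae, measured by optical density at 600 nm. Assay medium contained 2% galactose at pH 6.0; NS1-free yeast of the same strain were the positive control.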
Pf growth 96h – P. falciparum growth inhibition at 96 hour, primary screen for plastid delayed-death inhibitors; 320,000 tested, 6.9% active; AID 504834; P. falciparum luciferase reporter growth, 96 h; Potency, µM (top dose mostly 28.7 µM), inactives show top-dose activity change, negative = inhibition, usual class: inhibitors; further: potency means the concentration at half of the fitted maximal effect; on the % scale 0 is the no-effect control and ±100 the full control effect
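Compounds incubated with erythrocytes infected by luciferase-expressing P. falciparum (2% hematocrit, 0.05% parasitemia final) for 96 hours, 37 C in 5% CO2. Growth inhibition scored as decreased luciferase luminescence.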
HCV inh – HCV inhibition | Huh7.5.1 HCVcc-Cre infection, luciferase reporter, 44 h | Potency, µM (series often up to 41.8 µM), for inactives: top-dose activity change, negative = inhibition, actives largely listed as inhibitors | 340,000 tested, 3.4% active; further: potency means the concentration at half of the fitted maximal effect; on the % scale 0 is the no-effect control and ±100 the full control effect
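HCVcc-Cre virus at an moi near 0.5 was added right after compound to cells cultured 4 h from seeding (1,000 cells/well). Luciferase activity was determined 44 h later, 15 min after substrate addition at RT.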
Vaccinia Venus – vaccinia inhibition (Venus reporter); Vaccinia virus Venus reporter expression, fluorescence; AID 720580; 330,000 tested, 0.46% active; Potency, µM (highest dose often 36.5 µM), without a hit: top-dose activity change, negative = inhibition, usual class: inhibitors; calls by dose curve; tested in A549 cells; further: potency means the concentration at half of the fitted maximal effect; on the % scale 0 is the no-effect control and ±100 the full control effect; nearly all actives have a fitted effect of over 30% in size
Vaccinia mCherry – inhibitors of vaccinia virus infection (mCherry reporter signal) | Vaccinia virus mCherry reporter infection, fluorescence | Potency, µM (series often up to 36.5 µM), inactives show top-dose activity change, negative = inhibition, hits mostly inhibitors | 310,000 tested, 0.63% active | AID 720579; calls by dose curve; tested in A549 cells; further: potency means the concentration at half of the fitted maximal effect; on the % scale 0 is the no-effect control and ±100 the full control effect; nearly all actives have a fitted effect of over 35% in size
Pf growth 48h – P. falciparum growth inhibition at 48 hours (one generation) | P. falciparum luciferase growth in erythrocytes, 48 h | Potency, µM (top dose mostly 28.7 µM), for the others: at the top dose activity change, negative = inhibition, usual class: inhibitors | 310,000 tested, 5.9% active; further: potency means the concentration at half of the fitted maximal effect; on the % scale 0 is the no-effect control and ±100 the full control effect
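First compound was added to culture medium, then infected red cells at 0.1% parasitemia and 2% hematocrit (final). After incubation at 37 C under 5% CO2, luciferase detection reagent was dispensed and light output recorded.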
Flu NS1 inh – validation of influenza NS1 protein function inhibitors | shares compounds with NS1 inh | influenza NS1 function cell assay, 15-point titration | activity change, negative = inhibition, % at 32.9 µM | 1,400 tested, under 10 active | AID 492980; calls by dose curve; further: 0% is about no effect
Numbers without * were called inactive; i = inactive; ? = inconclusive; nt = not tested or not shown; [ ] = dose if it differs, or a comment. Unless noted, the call rests on the fitted dose curve; in most records, active means well fitted inhibition curve with a large enough effect; inconclusive means small, poorly fitted or top-dose-only effect, or another doubt; inactive means no such curve, though single readings can be large or run the other way.

SMILES | NS1 inh | Pf growth 96h | HCV inh | Vaccinia Venus | Vaccinia mCherry | Pf growth 48h | Flu NS1 inh
Cc1cc(C)n2nc(SCC(=O)Nc3c(C)n(C)n(-c4ccccc4)c3=O)nc2n1 | 5µM* | ? | ? | 13% | nt | 10% | 8
COc1ccc(NC(=O)CSc2nnc(-c3cccs3)n2-c2ccccc2)cc1 | 2.8µM* | -3% | -19% | -25% | -28% | ? | 12
CC1(C)SC2C(NC(=O)C3(N)CCCCC3)C(=O)N2C1C(=O)O (stereo unspecified) | nt | nt | 10% | -9% | -16% | nt | nt
O=C(NCCOc1ccccc1)c1ccccc1SCC(=O)N1CCCC1 | nt | ? | 4% | -2% | -14% | -24% | nt
CC(C)c1ccc(NC(=O)CSc2nc(=O)n(CCCN3CCOCC3)c3c2CCCC3)cc1 | nt | ? | ? | -18% | -24% | ? | nt
O=C(N=C1SCC(=O)N1c1ccccc1Cl)c1ccco1 | 11µM* | 213% | 4% | nt | nt | 154% | 26
COc1ccc(-c2cn[nH]c2-c2ccc(OCc3ccc([N+](=O)[O-])cc3)cc2O)cc1OC | ? | 9.3µM* | ? | nt | nt | 10µM* | -14
OCCN(CCO)c1ccc(C(c2ccc(Cl)cc2)c2ccc(N(CCO)CCO)cc2Cl)c(Cl)c1 | 14µM* | 58% | ? | -7% | i | ? | 8
Cc1ccc2oc(=O)cc(CN3CCCCC3)c2c1 | 6% | -4% | ? | -6% | -11% | -25% | nt
COc1cccc2c1OCC/C2=N\NC(=O)COc1ccc(C)cc1 | ? | ? | 13% | -7% | -5% | 22% | -28
CCCn1c(/N=C/c2cc(OC)ccc2O)nc2ccccc21 | -4% | -29% | 11% | -17% | -25% | 3% | nt
COc1ccc(S(=O)(=O)N(C)CC(=O)Nc2ccccc2C(F)(F)F)cc1Cl | 5% | 1% | 17% | nt | nt | nt | nt
N#CCC(=O)N/N=C/c1ccc(N2N=C(c3ccccc3)CC2c2ccccc2)cc1 (stereo unspecified) | 1.1µM* | ? | ? | 113% | ? | ? | -33
O=C1CCCC/C1=C\Nc1ccc(O)cc1 | ? | nt | -14% | nt | nt | ? | -9
CCOc1ccc(NC(=O)c2c(NC(=O)CNCCN3CCOCC3)sc3c2CCC3)cc1 | 2.8µM* | 6% | ? | nt | nt | 0.33µM* | -18
O=C(NCCN1C(=O)S/C(=C\c2ccc(F)cc2)C1=O)C1CCN(S(=O)(=O)c2cccs2)CC1 | ? | -12% | -6% | -6% | i | 41% | 2
Cc1ccc(S(=O)(=O)N2CCN(C(=O)CCN3C(=O)c4ccccc4C3=O)CC2)cc1C | -15% | ? | 12% | -10% | i | -7% | nt
COc1cc(/C=N/NC(=O)C[n+]2ccccc2)cc(OC)c1OC | 12% | ? | 11% | -10% | -16% | -8% | nt
N=c1n(CCN2CCOCC2)c2ccccc2n1CC(=O)c1cccc([N+](=O)[O-])c1 | 6% | ? | -14% | -28% | -8% | ? | nt
CC(C)(C)NC(=O)Cn1nnnc1-c1nonc1N | ? | -22% | 8% | 2% | nt | 15% | 19
COc1ccc2c(c1)nc(NCCO)n2C | 3.5µM* | -29% | 10% | -19% | -16% | 27% | -2
CC1(C)Cc2c(C#N)c(N3CCN(C(=O)c4ccccc4)CC3)nc(-c3ccco3)c2CS1 | 8.9µM* | ? | ? | -5% | -6% | ? | -35
Cc1cc2cc(CNC(=O)c3cccc([N+](=O)[O-])c3)ccc2[nH]1 | 14µM* | -17% | -21% | -12% | -6% | -6% | 1
COc1ccc(C)cc1NC(=O)CN1CCN(S(=O)(=O)c2ccc(F)cc2)CC1 | -3% | nt | -17% | -6% | -12% | ? | nt
CN(C)S(=O)(=O)c1ccc(C(=O)NCc2ccc3[nH]c4c(c3c2)CCCC4)cc1 | 16µM* | ? | ? | -13% | 31% | -21% | 11
O=S(=O)(c1ccccc1)c1nc(-c2ccco2)oc1N1CCCCC1 | -5% | ? | ? | -13% | 6% | ? | nt
Cc1oncc1C(=O)Nc1ccc2ccccc2c1 | -32% | 57% | 5% | nt | nt | 9% | nt
O=C1c2ccccc2C(=O)N1OCc1c(F)cccc1Cl | -4% | 33% | 9% | -17% | 0% | 26% | nt
